Measured values as given in PubChem BioAssay (Tox21).
Values joined by “and” are separate entries in the source; they are usually repeats but may differ in a detail not shown here. Equal values may be shown once. Records with an inconclusive call do not appear. Entries that show only a call come without a potency. Active and inactive are the calls of the source. The call rests on the fitted dose curve; in most records, active means well fitted curve in the direction sought with a large enough effect in the repeat runs; inconclusive means weak or mixed curves; inactive means no such curve, though single readings can be large; an effect the other way counts as inactive or inconclusive.

Columns and labels:
[1] = A CellTox Green Cytotoxicity Assay to monitor cytotoxicity in HEK293 cells - 32 hour (AID 1224881); further: nearly all actives have a fitted effect of over 40% in size
How it was run: (§1)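 Cells (HEK293, 600/well) and dye reagent are dispensed together. After 5 h at 37 C, 23 nL compound is pinned in. Plates stay at 37 C for 40 h with fluorescence read at 0h, 8h, 16h, 24h, 32h and 40h.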

[2] = A CellTox Green Cytotoxicity Assay to monitor cytotoxicity in HepG2 cells - 0 hour (AID 1224882); further: nearly all actives have a fitted effect of over 35% in size
How it was run: (§2)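 Cells and non-lytic dye reagent are dispensed together (600 HepG2 cells/well) and incubated 5 h before DMSO compound transfer. Kinetic fluorescence is then recorded in the same wells during 40 h at 37 C.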

[3] = A CellTox Green Cytotoxicity Assay to monitor cytotoxicity in HepG2 cells - 32 hour (AID 1224883); further: nearly all actives have a fitted effect of over 50% in size
How it was run: as §2

[4] = A CellTox Green Cytotoxicity Assay to monitor cytotoxicity in HEK293 cells - 8 hour (AID 1224884); further: nearly all actives have a fitted effect of over 35% in size
How it was run: as §1

[5] = qHTS RealTime-Glo MT Cell Viability Assay in HEK293 cells - 8 hour (AID 1224887); further: nearly all actives have a fitted effect of over 50% in size
How it was run: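 Real-time viability in HEK293: signal arises when living cells convert a prosubstrate for NanoLuc in the medium, so luminescence tracks viable cell number. Compound (23 nL, DMSO) added 5 h post-seeding; kinetic reads at 0–40 h, 37 C.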

[6] = A CellTox Green Cytotoxicity Assay to monitor cytotoxicity in HEK293 cells - 16 hour (AID 1224888); further: nearly all actives have a fitted effect of over 35% in size
How it was run: as §1

[7] = qHTS RealTime-Glo MT Cell Viability Assay in HepG2 cells - 0 hour (AID 1224889); further: nearly all actives have a fitted effect of over 50% in size
How it was run: (§3)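 HepG2 cells were seeded at 600 cells/well together with NanoLuc luciferase and a cell-permeant prosubstrate, preincubated 5 h at 37 C/5% CO2, then pin-dosed with compounds in DMSO. Nonlytic luminescence from viable cells was read at each time point.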

[8] = A CellTox Green Cytotoxicity Assay to monitor cytotoxicity in HepG2 cells - 8 hour (AID 1224890); further: nearly all actives have a fitted effect of over 45% in size
How it was run: as §2

[9] = qHTS RealTime-Glo MT Cell Viability Assay in HepG2 cells - 16 hour (AID 1224885); further: nearly all actives have a fitted effect of over 50% in size
How it was run: as §3

[10] = qHTS RealTime-Glo MT Cell Viability Assay in HEK293 cells - 24 hour (AID 1224886); further: nearly all actives have a fitted effect of over 50% in size
How it was run: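 HEK293 cells were seeded at 600 cells/well together with NanoLuc luciferase and cell-permeant prosubstrate, preincubated 5 h at 37 C/5% CO2, then given compound in DMSO by pintool. Luminescence from viable-cell prosubstrate reduction was read repeatedly over 40 h.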
Potency means the concentration at half of the fitted maximal effect.

| SMILES | Potency [1] | Potency [2] | Potency [3] | Potency [4] | Potency [5] | Potency [6] | Potency [7] | Potency [8] | Potency [9] | Potency [10] |
| --- | --- | --- | --- | --- | --- | --- | --- | --- | --- | --- |
| Cc1cc(=O)oc2cc(N(C)C)ccc12 | inactive | inactive | inactive | inactive | inactive | inactive | inactive | inactive |  |  |
| CCOC(=O)/C=C(C)/C=C/C=C(C)/C=C/c1c(C)cc(OC)c(C)c1C | inactive | inactive | inactive | inactive | inactive | inactive | inactive | inactive |  |  |
| CCN(CC)CCCC(C)Nc1c2ccc(Cl)cc2nc2ccc(OC)cc12 (stereo not drawn) | 7.56 µM (active) | 21.3 µM (active) | 6.74 µM (active) |  | 5.35 µM (active) | 23.9 µM (active) | inactive | 16.9 µM (active) | 9.52 µM (active) | 4.25 µM (active) |
| CCN(C(=O)N(CC)c1ccccc1)c1ccccc1 | inactive | inactive | inactive | inactive |  | inactive | inactive | inactive |  |  |
| S=c1[nH]c2ccccc2s1 | 49 µM (active) |  |  |  | inactive |  | inactive |  |  | inactive |
| CS(=O)(=O)CCNCc1ccc(-c2ccc3ncnc(Nc4ccc(OCc5cccc(F)c5)c(Cl)c4)c3c2)o1 | inactive | inactive |  | inactive | 21.3 µM (active) | inactive | 8.49 µM (active) | inactive | 21.3 µM (active) | 21.3 µM (active) |
| CC(C)(C)CC(C)(C)c1ccc(O)c(Cc2ccc(Cl)cc2Cl)c1 | 23.9 µM (active) | inactive |  | inactive | 23.9 µM (active) |  | inactive |  |  | 23.9 µM (active) |
| COc1ccc(-c2ccc3cc(C(=O)O)ccc3c2)cc1C12CC3CC(CC(C3)C1)C2 | inactive |  | 21.3 µM (active) | inactive | inactive | inactive | inactive |  |  | 4.77 µM (active) |
| COc1cc(-c2nc(NC(=O)c3cc4cc(C)cc(C)c4n3CC(=O)O)sc2CCC2CCCCC2)c(OC)cc1Cl | inactive | 44.9 µM (active) |  |  | inactive | inactive |  | 40 µM (active) | 35.7 µM (active) | 40 µM (active) |
| CCc1cc(Cc2cc(CC)c(N)c(CC)c2)cc(CC)c1N | inactive | inactive |  |  | 27.5 µM (active) | inactive | inactive | inactive |  | 27.5 µM (active) |
| N#CSc1ccc(N)c([N+](=O)[O-])c1 | inactive | inactive |  | inactive |  | inactive | inactive | inactive | inactive | 49.3 µM (active) |
| C=C(C)C(=O)OCC(O)COc1ccc(C(C)(C)c2ccc(OCC(O)COC(=O)C(=C)C)cc2)cc1 (stereo not drawn) | inactive | inactive |  | inactive | 11 µM (active) | inactive | inactive | inactive |  | 11 µM (active) |
| COc1cccc2c1C(=O)c1c(O)c3c(c(O)c1C2=O)C[C@@](O)(C(=O)CO)C[C@@H]3O[C@H]1C[C@H](N)[C@H](O[C@@H]2CCCCO2)[C@H](C)O1 | inactive |  | 1.69 µM (active) | inactive | inactive | inactive | inactive | 23.9 µM (active) |  | 0.338 µM (active) |
| C[C@H]1[C@H]2CC[C@H]3[C@@H]4CC=C5C[C@@H](N(C)C)CC[C@]5(C)[C@H]4CC[C@]23CN1C | inactive |  | inactive | inactive | inactive | inactive | inactive |  | inactive | inactive |
| O=C(Oc1cccc2cccnc12)c1ccccc1 |  | inactive | 0.338 µM (active) | inactive | inactive | inactive | inactive | inactive | inactive | inactive |
| CC(C)(C)NC(=O)[C@@H]1C[C@@H]2CCCC[C@@H]2CN1C[C@@H](O)[C@H](Cc1ccccc1)NC(=O)[C@H](CC(N)=O)NC(=O)c1ccc2ccccc2n1 |  | inactive | 55.7 µM (active) | inactive | 19.7 µM (active) | inactive | inactive | inactive | 55.7 µM (active) | 19.7 µM (active) |
| Oc1ccc(N=Nc2ccccc2)cc1 | 44.2 µM (active) | inactive |  |  | 19.8 µM (active) |  | inactive | inactive | inactive | 17.6 µM (active) |
| Cc1ccc(O)c2ncccc12 |  | inactive | 8.49 µM (active) | inactive | inactive | inactive | inactive | inactive | inactive | inactive |
| NC(=NCCCCCCN=C(N)/N=C(\N)Nc1ccc(Cl)cc1)/N=C(\N)Nc1ccc(Cl)cc1 | 19.4 µM (active) [middle of 4 runs] | inactive |  | 35.3 µM (active) and 54.6 µM (active) |  |  | inactive | 54.6 µM (active) | 43.4 µM (active) and 31.5 µM (active) and 24.4 µM (active) | 10.9 µM (active) [middle of 5 runs] |
| CCCCC(CC)COP(=O)(O)OCC(CC)CCCC (stereo not drawn) | 43.6 µM (active) | inactive |  | inactive | inactive | 38.9 µM (active) | inactive | inactive | inactive |  |
| CC(C)(C)C1CCC(CC2=C(O)c3ccccc3C(=O)C2=O)CC1 (stereo not drawn) | 21.3 µM (active) | inactive |  | inactive |  | inactive | inactive | inactive | inactive |  |
| CC(C)(C)c1ccc(C(=O)CCCN2CCC(OC(c3ccccc3)c3ccccc3)CC2)cc1 | 23.9 µM (active) |  | 21.3 µM (active) |  | 9.52 µM (active) | 21.3 µM (active) | inactive | 23.9 µM (active) | 21.3 µM (active) | 8.49 µM (active) |
